Experimental data as given in the supplement of paper PMC9262897, “Low-cost anti-mycobacterial drug discovery using engineered E. coli” (Nature Communications, 2022).
Where a name gives a salt, the structure may show the parent alone. ± gives the standard deviation of the averaged measurements.

The compounds below were run on E. coli TESEC Mtb DapB (assay: growth (OD600 after 10 h); higher = more growth (less inhibition)). Settings: arabinose induction (level): High; compound 0.1 mM; raw OD600 reference: median of DMSO wells […], cell-free background 0.041.
Procedure: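 TESEC E. coli strains in which the native enzyme is deleted and replaced by arabinose-inducible Mtb Asd, DapB, CysH or TrpD, each grown in its selective medium. Strains were screened against the Prestwick library at 0.1 mM and 1% DMSO in 384-well format at low and high arabinose induction. Growth is read as OD600 after 10 h in triplicate.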

Point of comparison: `OCCN1C[C@H](O)[C@@H](O)[C@H](O)[C@H]1CO` [Miglitol], growth 0.207 ± 0.031. Against it:
- CCCCCCCCCCCCCCCC[N+](C)(C)CCN(Cc1ccc(OC)cc1)c1ncccn1 [Thonzonium bromide] — lower, 0.05637 ± 0.00046
- Cc1cc(CC(=O)O)n(C)c1C(=O)c1ccc(Cl)cc1 [Zomepirac sodium salt] — within error, 0.187 ± 0.0096
- O=C1CN(/N=C/c2ccc([N+](=O)[O-])o2)C(=O)N1 [Nitrofurantoin] — within error, 0.172 ± 0.009
- O=C(O)c1cn(C2CC2)c2cc(N3CCNCC3)c(F)cc2c1=O [Ciprofloxacin hydrochloride monohydrate] — lower, 0.049 ± 0.00046
- CCN(CC)CCOC(=O)c1ccc(N)cc1 [Procaine hydrochloride] — within error, 0.203 ± 0.026
- C=C1C[C@H]2[C@@H]3C=C(C)C4=CC(=O)CC[C@]4(C)[C@H]3CC[C@]2(C)[C@@]1(OC(C)=O)C(C)=O [Melengestrol acetate] — within error, 0.187 ± 0.0082
- O=c1[nH]c(=O)n(C2CCCO2)cc1F (stereo not given) [Tegafur] — within error, 0.2018 ± 0.0016
- CN(C)CC/C=C1/c2ccccc2Sc2ccc(Cl)cc21 [Chlorprothixene hydrochloride] — lower, 0.0467 ± 0.00076
- CC(C)(C)NCC(O)COc1cccc2c1CC(O)C(O)C2 (stereo not given) [Nadolol] — within error, 0.201 ± 0.02
- CC(C)(C)CC(C)(C)c1ccc(OCOCCOCCO)c(Cc2cc(C(C)(C)CC(C)(C)C)cc(Cc3cc(C(C)(C)CC(C)(C)C)ccc3OCOCCOCCO)c2OCOCCOCCO)c1 [Tyloxapol] — within error, 0.217 ± 0.018
- Cn1ccnc1S [Methimazole] — within error, 0.2 ± 0.0098
- CO[C@H]1/C=C/O[C@@]2(C)Oc3c(C)c(O)c4c(O)c(c(/C=N/N5CCN(C)CC5)c(O)c4c3C2=O)NC(=O)/C(C)=C\C=C\[C@H](C)[C@H](O)[C@@H](C)[C@@H](O)[C@@H](C)[C@H](OC(C)=O)[C@@H]1C [Rifampicin] — within error, 0.106 ± 0.094
- CN(C)CCOC(=O)C(c1ccccc1)C1(O)CCCC1 (stereo not given) [Cyclopentolate hydrochloride] — within error, 0.192 ± 0.021
- CN(C)CCN1C(=O)c2ccccc2N(C)c2ccccc21 [Dibenzepine hydrochloride] — within error, 0.165 ± 0.012
- CC[C@H]1OC(=O)[C@H](C)[C@@H](O[C@H]2C[C@@](C)(OC)[C@@H](O)[C@H](C)O2)[C@H](C)[C@@H](O[C@@H]2O[C@H](C)C[C@H](N(C)C)[C@H]2O)[C@](C)(O)C[C@@H](C)/C(=N\OCOCCOC)[C@H](C)[C@@H](O)[C@]1(C)O [Roxithromycin] — lower, 0.0507 ± 0.0027
- CC(=O)O[C@H]1C[C@@H]2CC[C@@H]3[C@H](CC[C@@]4(C)[C@H]3C[C@H]([N+]3(C)CCCCC3)[C@@H]4OC(C)=O)[C@@]2(C)C[C@@H]1N1CCCCC1 [Vecuronium bromide] — within error, 0.172 ± 0.019
- CC(=O)Oc1ccccc1C(=O)Oc1ccccc1C(=O)O [Acetylsalicylsalicylic acid] — within error, 0.19 ± 0.014
- N[C@H]1CONC1=O [(S)-(-)-Cycloserine] — within error, 0.211 ± 0.015
- O=C1CC[C@@H](C(=O)N2CSC[C@H]2C(=O)O)N1 [Pidotimod] — within error, 0.191 ± 0.013

Same assay, conditions: arabinose induction (level): Low; compound 0.1 mM; raw OD600 reference: median of DMSO wells 0.227, cell-free background 0.041

Point of comparison: `OCCN1C[C@H](O)[C@@H](O)[C@H](O)[C@H]1CO` [Miglitol], growth 0.223 ± 0.029. Against it:
- CCCCCCCCCCCCCCCC[N+](C)(C)CCN(Cc1ccc(OC)cc1)c1ncccn1 [Thonzonium bromide] — lower, 0.0589 ± 0.002
- Cc1cc(CC(=O)O)n(C)c1C(=O)c1ccc(Cl)cc1 [Zomepirac sodium salt] — within error, 0.247 ± 0.038
- O=C1CN(/N=C/c2ccc([N+](=O)[O-])o2)C(=O)N1 [Nitrofurantoin] — within error, 0.218 ± 0.034
- O=C(O)c1cn(C2CC2)c2cc(N3CCNCC3)c(F)cc2c1=O [Ciprofloxacin hydrochloride monohydrate] — lower, 0.0712 ± 0.04
- CCN(CC)CCOC(=O)c1ccc(N)cc1 [Procaine hydrochloride] — within error, 0.251 ± 0.046
- C=C1C[C@H]2[C@@H]3C=C(C)C4=CC(=O)CC[C@]4(C)[C@H]3CC[C@]2(C)[C@@]1(OC(C)=O)C(C)=O [Melengestrol acetate] — within error, 0.211 ± 0.036
- O=c1[nH]c(=O)n(C2CCCO2)cc1F (stereo not given) [Tegafur] — within error, 0.23 ± 0.032
- CN(C)CC/C=C1/c2ccccc2Sc2ccc(Cl)cc21 [Chlorprothixene hydrochloride] — lower, 0.0463 ± 0.00046
- CC(C)(C)NCC(O)COc1cccc2c1CC(O)C(O)C2 (stereo not given) [Nadolol] — within error, 0.259 ± 0.018
- CC(C)(C)CC(C)(C)c1ccc(OCOCCOCCO)c(Cc2cc(C(C)(C)CC(C)(C)C)cc(Cc3cc(C(C)(C)CC(C)(C)C)ccc3OCOCCOCCO)c2OCOCCOCCO)c1 [Tyloxapol] — within error, 0.261 ± 0.033
- Cn1ccnc1S [Methimazole] — within error, 0.262 ± 0.04
- CO[C@H]1/C=C/O[C@@]2(C)Oc3c(C)c(O)c4c(O)c(c(/C=N/N5CCN(C)CC5)c(O)c4c3C2=O)NC(=O)/C(C)=C\C=C\[C@H](C)[C@H](O)[C@@H](C)[C@@H](O)[C@@H](C)[C@H](OC(C)=O)[C@@H]1C [Rifampicin] — lower, 0.0504 ± 0.00072
- CN(C)CCOC(=O)C(c1ccccc1)C1(O)CCCC1 (stereo not given) [Cyclopentolate hydrochloride] — within error, 0.231 ± 0.045
- CN(C)CCN1C(=O)c2ccccc2N(C)c2ccccc21 [Dibenzepine hydrochloride] — lower, 0.187 ± 0.0044
- CC[C@H]1OC(=O)[C@H](C)[C@@H](O[C@H]2C[C@@](C)(OC)[C@@H](O)[C@H](C)O2)[C@H](C)[C@@H](O[C@@H]2O[C@H](C)C[C@H](N(C)C)[C@H]2O)[C@](C)(O)C[C@@H](C)/C(=N\OCOCCOC)[C@H](C)[C@@H](O)[C@]1(C)O [Roxithromycin] — lower, 0.0505 ± 0.00097
- CC(=O)O[C@H]1C[C@@H]2CC[C@@H]3[C@H](CC[C@@]4(C)[C@H]3C[C@H]([N+]3(C)CCCCC3)[C@@H]4OC(C)=O)[C@@]2(C)C[C@@H]1N1CCCCC1 [Vecuronium bromide] — within error, 0.216 ± 0.022
- CC(=O)Oc1ccccc1C(=O)Oc1ccccc1C(=O)O [Acetylsalicylsalicylic acid] — within error, 0.209 ± 0.0043
- N[C@H]1CONC1=O [(S)-(-)-Cycloserine] — within error, 0.276 ± 0.051
- O=C1CC[C@@H](C(=O)N2CSC[C@H]2C(=O)O)N1 [Pidotimod] — within error, 0.235 ± 0.037
